Source: PubChem BioAssay
Hits are enriched below; roughly 5.9% of the tested compounds scored in any of these assays.
HEK293 tox: qHTS of GLP-1 Receptor Inverse Agonists: Cytotox Screen; HEK293 cAMP-luciferase reporter cells, luminescence, 24 h; Potency, µM (titrated, usually from 38.3 µM), without a hit: top-dose activity change, negative = inhibition, usual class: inhibitors; 410,000 tested, 0.13% active; AID 624418, 2012;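 also: loss of luciferase light is scored as toxicity; % is scaled to controls: 0 for no effect and ±100 for the full control effect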
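Quantitative HTS format, 1536 wells, 200 cells/uL seeded. Compounds: 23 nL, 24 h, 37 °C. Detection: luciferase reagent, luminescence at 12 min RT; decreased signal taken as cytotoxic.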
Gal4-VP16 FLuc: VP16 counterscreen qHTS for inhibitors of ROR gamma transcriptional activity; Potency, µM (top dose mostly 53.6 µM), without a hit: at the highest dose activity, negative = inhibition, most hits filed as inhibitors; AID 2546, 2010; 310,000 tested, 3.5% active; Drosophila S2 Gal4-VP16 UAS-luciferase, luminescence, 20 h;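 also: Gal4-VP16 expression switched on by copper sulfate through the metallothionein promoter; % is scaled to controls: 0 for no effect and ±100 for the full control effect; nearly all actives have a fitted effect of over 50% in size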
RORg inh: qHTS for inhibitors of ROR gamma transcriptional activity | Potency, µM (top dose mostly 53.6 µM), inactives show at the highest dose activity change, negative = inhibition, hits mostly inhibitors | AID 2551, 2010 | Drosophila S2 Gal4-RORgamma UAS-luciferase reporter, 20 h | Nuclear receptor ROR-gamma (Mus musculus), P51450 | 310,000 tested, 5.4% active; also: % is scaled to controls: 0 for no effect and ±100 for the full control effect; nearly all actives have a fitted effect of over 60% in size
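In this cell-based reporter format, copper sulfate (700 uM final) drives Gal4–ROR gamma fusion expression from a metallothionein promoter in Drosophila Schneider cells; compounds preincubated 1 hr, reporter read after 20 hr at ambient temperature.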
GLP-1R agonist: qHTS of GLP-1 Receptor Agonists | Glucagon-like peptide 1 receptor (Homo sapiens), P43220 | 380,000 tested, 0.007% active | AID 624172, 2012 | Potency, µM (top dose mostly 45.6 µM), for inactives: at the highest dose activation, most hits filed as activators | HEK293 GLP-1R CRE-luciferase, luminescence, 4-6 h; cells express a hypersensitive GLP-1R form; also: % of control where 0% means no effect
Target sequence (P43220 whole entry, looked up): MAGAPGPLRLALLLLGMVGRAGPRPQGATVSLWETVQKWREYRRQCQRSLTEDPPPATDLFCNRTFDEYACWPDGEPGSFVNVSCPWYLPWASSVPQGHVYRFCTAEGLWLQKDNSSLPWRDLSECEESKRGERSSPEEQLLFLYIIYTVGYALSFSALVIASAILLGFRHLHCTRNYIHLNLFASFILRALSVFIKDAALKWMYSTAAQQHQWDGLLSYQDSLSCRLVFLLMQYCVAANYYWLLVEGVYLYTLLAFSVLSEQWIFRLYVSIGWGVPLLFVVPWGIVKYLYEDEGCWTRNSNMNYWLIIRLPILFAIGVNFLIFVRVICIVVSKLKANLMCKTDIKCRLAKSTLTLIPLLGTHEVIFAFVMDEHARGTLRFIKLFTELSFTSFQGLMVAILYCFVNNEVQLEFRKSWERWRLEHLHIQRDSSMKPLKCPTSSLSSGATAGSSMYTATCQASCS
GLP1R inv ag: qHTS of GLP-1 Receptor Inverse Agonists (Inhibition Mode). HEK293 GLP-1R CRE-luciferase, luminescence, 24 h; GLP-1R form is constitutively active. Potency, µM (highest dose often 38.3 µM), without a hit: at the top dose activity change, negative = inhibition, usual class: inhibitors. 410,000 tested, 1.6% active; also: % is scaled to controls: 0 for no effect and ±100 for the full control effect; nearly all actives have a fitted effect of over 55% in size
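Seeding at 200 cells/uL, 12 h culture, 24 hr compound treatment, then luciferase reagent and a luminescence read; cells are HEK293 stably expressing a constitutively active GLP-1R plus cAMP-responsive luciferase.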
Active calls of the source: *; ? = inconclusive; nt = not tested or not shown; [ ] = remark or other dose. Calls follow the shape of the dose curve; as a rule, active = well fitted curve in the direction sought with a large enough effect; inconclusive = small, poorly fitted or top-dose-only effect, or another doubt; inactive = no such curve, though single readings can be large; an effect the other way counts as inactive or inconclusive. Potency is read from the fitted curve at half-maximal effect.

SMILES	HEK293 tox	Gal4-VP16 FLuc	RORg inh	GLP-1R agonist	GLP1R inv ag
CCCOc1ccc(CNC(=S)NCc2ccc(OC(C)C)cc2)cc1	?	7.1µM*	7.1µM*	-4%	?
Cc1ccc(S(=O)(=O)NCCc2nnc3ccc(SCC(=O)Nc4c(C)cc(C)cc4C)nn23)cc1	8%	nt	nt	nt	27%
Cc1ccc(NC(=O)Cc2nn(C)c(=O)c3ccccc23)cc1F	-15%	11µM*	-19%	-1%	-13%
CCCC(=O)Nc1cc(C(F)(F)F)ccc1N1CCOCC1	17%	-4%[10 µM]	18%	20%	12%
CC(NC(=O)COC(=O)CCNC(=O)c1ccco1)C12CC3CC(CC(C3)C1)C2 (stereo unspecified)	-5%	-1%	-6%	22%	52%
NC(=S)N=Nc1c(O)n(CC(=O)Nc2ccccc2)c2ccccc12	?	-15%	?	-4%	-6%
COc1ccc(CCCc2nnc(SCC(=O)Nc3ccc(C)cc3C)o2)cc1	4%	nt	nt	0%	?
COc1ccc(C2/C=C\CN(S(=O)(=O)c3ccc(C)cc3)C(Cc3ccccc3)C(=O)N2Cc2ccc(F)cc2)cc1 (stereo unspecified)	nt	-11%	10µM*	nt	nt
CCc1nc(N2CCN(C(=S)NCCCOC)CC2)c2c3c(sc2n1)CCCC3	?	?	14µM*	-1%	11µM*
Cc1cc(Br)cnc1NC(=S)Nc1ccc(F)cc1F	?	?	6.3µM*	-3%	?
CC1(C)CC(=O)C2=C(C1)Nc1ccccc1NC2	2%	6%	13µM*	6%	-24%
COC(=O)[C@]12CCCCC=C1N(Cc1ccccc1)C(=O)[C@H](CC(=O)NCC13CC4CC(CC(C4)C1)C3)C2	-23%	nt	nt	-2%	10µM*
NC(=S)Cc1ccccc1Cl	13%	-26%	10µM*	4%	6%
COc1ccccc1NC(=S)N/N=C/c1cccc(C)c1	?	1.3µM*	0.89µM*	5%	?
O=C(N/N=C/c1cc(Cl)cc([N+](=O)[O-])c1O)NC12CC3CC(CC(C3)C1)C2	-22%	?	4µM*	-6%	?
O=C(Nc1nc2ccccc2n1Cc1ccccc1)c1ccc(COc2ccccc2[N+](=O)[O-])o1	-16%	?	?	0%	0%
N/C(Cc1ccc(Cl)cc1Cl)=N\OC(=O)c1cccs1	?	?	13µM*	-13%	0%
FC(F)(F)Sc1ccc(NC(=S)NCc2ccccc2)cc1	?	?	13µM*	-5%	?
Cc1nc2ccc(Br)cn2c1NC(C)(C)C	-2%	?	14µM*	0%	4%
O=C(NC(NC(=S)Nc1cccc(C(=O)O)c1)C(Cl)(Cl)Cl)OCc1ccccc1 (stereo unspecified)	7%	-2%	13%	7%	10%
CO[C@H]1COC(=O)CCC[C@H](C)[C@H](OC)COC(=O)C/C=C\[C@@H]1C	nt	-1%[10 µM]	11%[10 µM]	nt	nt
CCOC(=O)CSC1=C(C#N)C(c2ccc(C)o2)CC(=O)N1 (stereo unspecified)	-28%	-3%	-4%	18%	0.56µM*
CCOCCCNC(=O)C(c1ccc(OC)cc1)N(Cc1cccs1)C(=O)c1ccc(NC(C)=O)cc1 (stereo unspecified)	-24%	nt	nt	nt	-27%
C#CCCCC(=O)Nc1ccccc1	nt	2%	-10%	nt	nt
COc1ccc(-c2csc(C(O)c3ccc(F)c(F)c3)n2)cc1 (stereo unspecified)	-7%	nt	nt	8%	11µM*
SMILES	HEK293 tox	Gal4-VP16 FLuc	RORg inh	GLP-1R agonist	GLP1R inv ag
COc1ccc(NC(=S)NCCc2c[nH]c3ccccc23)c(OC)c1	-4%	?	7.9µM*	5%	-11%
CCOc1cc(/C=N\Nc2nc(Nc3ccccc3)nc(N3CCOCC3)n2)ccc1OC(=O)c1ccco1	8%	-7%	-29%[10 µM]	-9%	7.1µM*
O=C(c1cc2cc([N+](=O)[O-])ccc2oc1=O)N1CCN(c2ncccn2)CC1	3%	1%	20%	0%	0%
COC(=O)CSCC(=O)Nc1nnc(-c2ccccc2C)s1	-13%	?	?	1%	4%
COc1cccc(NC2=C(C#N)C(=O)NC(c3cccc(OC)c3O)S2)c1 (stereo unspecified)	1%	-10%	?	7%	-7%
Cc1ccccc1NC(=O)CSC1=Nc2ccccc2C2=NC(Cc3ccccc3)C(=O)N12 (stereo unspecified)	0%	nt	nt	nt	-2%
COc1ccc(-c2nc(-c3ccc(O)cc3O)cs2)cc1OC	?	?	-44%	?	9%
CCOC(=O)C(C(=O)OCC)C(C(=O)OCC)N1CCOCC1 (stereo unspecified)	-5%	5.6µM*	0%	-4%	-3%
Cc1sc2ncnc(N3CCC(C(=O)Nc4cc(Cl)ccc4Cl)CC3)c2c1C	-17%	nt	nt	-4%	10µM*
C=CCn1c(C(C)(C)C)nc2ccccc21	4%	7%	-26%	16%	?
CC1=C(C)/C(=N\OS(=O)(=O)c2ccc(C)cc2)C=CC1=O	-13%	2µM*	5µM*	-36%	?
OC(CNCCc1ccc(C(F)(F)F)cc1)COc1cccc2ccccc12 (stereo unspecified)	?	13µM*	?	-6%	?
Cc1cc(C)n(-c2ccc([N+](=O)[O-])cc2-c2nn[nH]n2)n1	18%	2%	0%	6%	6%
NS(=O)(=O)c1ccc(NC(=S)NCc2ccccc2Cl)cc1	31%	18%	-2%	-4%	?
COCCn1c(=S)[nH]c2ccc(N(C)C)cc2c1=O	156%	?	16µM*	22%	0%
COc1cc(NC(=S)N2CCN(c3ccccn3)CC2)cc(OC)c1	15%	?	11µM*	1%	-5%
Cc1ccc(-c2cc(C(=O)N3CCOCC3)no2)cc1	5%	14µM*	7.9µM*	-6%	3.2µM*
O=c1cc(-c2ccccc2)nc2n1Cc1ccccc1-2	1%	2%	-14%	-1%	114%
Cc1ccccc1C(=O)N1CCN(c2ccc(NC(=O)CSc3ccc(Cl)cc3)cc2)CC1	-7%	?	?	-3%	7.1µM*
Cc1cc(SCC(=O)c2cc3ccccc3o2)nc2ccccc12	37%	?	11µM*	4%	93%
COc1ccc(Cn2c(SCc3cc(C)ccc3C)nc3cc(OC)c(OC)cc3c2=N)cc1	-17%	-6%	34%	3%	5%
